Results taken from PubChem BioAssay (NCI).
Several values for one entry are separate records, joined by “and”; a condition that tells them apart may be missing. Equal values may be shown once. The panel holds about 83,000 compounds, 20% with a hit somewhere; the sample as a whole holds those more often.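 Negative percent growth values reflect cell death: -40 means 40% of the cells present at the start died, and -100 means all died.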 Activity calls are given as the source filed them. How the source made its calls: active means growth percent below 10; inactive means the rest.

Each compound was assayed on MDA-MB-468 breast (assay: NCI-60 one-dose screen, 48 h (100 = growth as untreated, 0 = no growth, -100 = all killed)). Conditions: 10 µM unless noted.
CCC[S@@](=O)c1ccc2nc(NC(=O)OC)[nH]c2c1 was tested, and the growth was 68.5% (inactive). O=c1cc(-c2ccccc2)oc2c(O)c(O)ccc12 was tested, and the growth was 79.5% (inactive). In the case of CCCCNc1nc(NN2C(=O)c3cccc4cccc(c34)C2=O)nc(-n2cnc3ccccc32)n1, the growth is reported as 92.7% (inactive). With O=[N+]([O-])c1ccc(Sc2ncccn2)c([N+](=O)[O-])c1 the growth was 5.95% (active). CN1CCN(Cc2ccc(NC(=O)c3[nH]ncc3Nc3ccnc4ccsc34)cc2)CC1 was tested, and the growth was 18.5% (inactive). With Nc1cc(-c2ccc(Cl)cc2)nn1-c1nc(-c2ccc(Br)cc2)cs1 the growth was 99.4% (inactive). With COc1ccc(/C=C/C(=O)c2c(C)nc3ccccc3c2/C=C/c2ccccc2)cc1O the growth was 40.1% (inactive). With N#Cc1c(-c2ccc(Cl)cc2)csc1NC(=O)Nc1cccc(C(F)(F)F)c1 the growth was 7.03% (active). For Cc1ccc(C(=O)NCCNc2nccc(-c3c(-c4cccc(F)c4)nc4sccn34)n2)cc1, the growth was 38.7% (inactive). With COc1ccc(C2=C(c3cc(OC)c(OC)c(OC)c3)C(=O)CC2)cc1 the growth was 4.52% (active). CN(C)CCNc1nc2ccccc2c2c(=O)c3cc(F)ccc3sc12 was tested, and the growth was -28.1% (active). In the case of CCOC(=O)/C=C/C(=O)[C@H](CC(C)C)NC(=O)[C@H](Cc1ccccc1)NC(=O)OCc1ccccc1, the growth is reported as -21.5% (active). In the case of O=NN(CC(=O)N/N=C/C=C\c1ccccc1)CC(=O)N/N=C/C=C/c1ccccc1, the growth is reported as 91.1% (inactive). CN(C)c1ccc(C(=C2C=CC(=[N+](C)C)C=C2)c2ccc(N(C)C)cc2)cc1 was tested, and the growth was -82.4% (active). With COc1ccc(N/N=C/c2cn(-c3ccc(C(=O)O)cc3)nc2-c2cc3ccccc3oc2=O)cc1 the growth was 107% (inactive). With CNC(=S)N/N=C/CSC/C=N/NC(=S)NC the growth was 66.8% (inactive). In the case of COc1cc2nc(Cl)nc(Nc3cccc(C4=Nc5c(N)nc(N)nc5NC(c5ccc(Cl)cc5)C4)c3)c2cc1OC (stereo not given), the growth is reported as 27.5% (inactive). For O=C(N/N=C/c1ccccc1)N/N=C/c1ccccc1, the growth was 108% (inactive) and 96.4% (inactive). In the case of Cc1cc(C(=O)Nc2ncc(Cc3cccc(C(F)(F)F)c3)s2)c2ccccc2n1, the growth is reported as 1.69% (active). Fc1ccc(Nc2nc3nonc3nc2Nc2ccc(F)cc2)cc1 was tested, and the growth was -4.42% (active). O=C(CSc1nc2ccccc2[nH]1)NCc1ccccc1 was tested, and the growth was 101% (inactive). With C=C(C)[C@@H]1CC[C@]2(C(=O)NCCCCCCN(CCCN)CCCN)CC[C@]3(C)[C@H](CC[C@@H]4[C@@]5(C)CC[C@H](OCCCN)C(C)(C)[C@@H]5CC[C@]43C)[C@@H]12 the growth was 21.2% [100 µM] (inactive). O=C(c1nn(-c2ccccc2)c2c1CC(NCc1ccc(F)cc1)CC2)N1CCCCC1 (stereo not given) was tested, and the growth was 97% (inactive). O=C(N(c1ccccc1)c1ccccc1)n1cc(I)c2nc(Cl)nc(Cl)c21 was tested, and the growth was 27.8% (inactive). In the case of O=c1oc2ccc(I)cc2c(=O)n1-c1ccc(Cl)cc1F, the growth is reported as 0.339% (active). In the case of Cc1c(O)cc(-c2cnc(N/N=C\c3ccc(Cl)cc3)s2)c(O)c1C, the growth is reported as 76% (inactive). For Cc1csc2ccc(Cl)cc12, the growth was 96.8% (inactive). In the case of CCOC(=O)c1cc(C(=O)c2cc(OC)cc(OC)c2)n2ccc3ccccc3c12, the growth is reported as 74.5% (inactive). In the case of O=c1c2cc(F)cc(Cl)c2sc2c(Cl)nc3ccccc3c12, the growth is reported as 99% (inactive). In the case of C[C@@H]1COC(Nc2ccc3ncnc(Nc4ccc(OCc5nccs5)c(Cl)c4)c3c2)=N1, the growth is reported as -16.4% (active). For COc1ccc(C(=O)C2OC3=C(C(=O)CC(C)(C)C3)C2c2cccc(Oc3ccccc3)c2)cc1 (stereo not given), the growth was 94.3% (inactive). With NS(=O)(=O)c1ccc(NC2=C(Cl)C(=O)c3ccccc3C2=O)cc1 the growth was -67% (active). CCCCc1ccc(N=Nc2ccc(OCC[N+](C)(C)C)cc2)cc1 was tested, and the growth was 4.13% (active). With Cc1c(C(=O)Nc2nc(-c3ccccc3)cs2)nnn1-c1ccccc1Br the growth was -1.78% [50 µM] (active). In the case of COc1ccc(/C=N/C2=C(C#N)C(c3cccc(Cl)c3)c3c(ccc4ccccc34)O2)cc1 (stereo not given), the growth is reported as 3.32% (active). With Cc1ccc(S(=O)(=O)Nc2cccc(Cn3c(=O)[nH]c4ccc(Oc5ncccn5)cc4c3=O)c2)cc1 the growth was 39.6% (inactive). In the case of O=C1NC(=C(Cl)Cl)/C(=N/S(=O)(=O)N2CCCCC2CC2(C(F)(F)F)N=N2)N1 (stereo not given), the growth is reported as -44.8% (active). For CCN1CCOC1C(C)C (stereo not given), the growth was 109% (inactive). For CC1(c2ccc3ccccc3c2)CCC(=O)O1 (stereo not given), the growth was 100% (inactive). COc1ccc2[nH]cc(-c3nc(-c4cn(C)c5c(Cl)nccc45)cs3)c2c1 was tested, and the growth was 18.1% (inactive).
